# Screening results from PubChem BioAssay.
# Most compounds without a hit are left out; they make up all but 4.6% or so of the library.
# HIF-2a block – blocks HIF-2a reporter activity; 786-0 RCC cells HIF-2a reporter, luciferase luminescence, overnight; inhibition, % at 18.8 µM; hit rate 0.72% among 360,000;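 active = inhibition of the luminescence signal of 40% or more relative to plate controls, in a single-dose primary screen at 18.75 µM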
# KKLEB cytotox – counter-screen for CF NF-kB inhibitors: cytotoxicity | KKLEB CF airway cells viability, ATPlite luminescence, overnight; stronger effect = lower value; cells stimulated with P. aeruginosa culture filtrate | AID 602141 | activity change (cytotoxicity), % at 5 µM | hit rate 0.36% among 360,000;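 active = corrected activity change at or below -50% at 5 µM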
# Mdm2-MdmX inh – human Mdm2/MdmX binding inhibition | hit rate 3% among 330,000 | AID 485346 | O15151+Q00987 | SaOS-2 split-luciferase Mdm2/MdmX complementation, luminescence | inhibition, % at 8 µM;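 active = inhibition of at least 50% at 8 µM in the primary screen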
# Target sequence (O15151 whole entry, looked up): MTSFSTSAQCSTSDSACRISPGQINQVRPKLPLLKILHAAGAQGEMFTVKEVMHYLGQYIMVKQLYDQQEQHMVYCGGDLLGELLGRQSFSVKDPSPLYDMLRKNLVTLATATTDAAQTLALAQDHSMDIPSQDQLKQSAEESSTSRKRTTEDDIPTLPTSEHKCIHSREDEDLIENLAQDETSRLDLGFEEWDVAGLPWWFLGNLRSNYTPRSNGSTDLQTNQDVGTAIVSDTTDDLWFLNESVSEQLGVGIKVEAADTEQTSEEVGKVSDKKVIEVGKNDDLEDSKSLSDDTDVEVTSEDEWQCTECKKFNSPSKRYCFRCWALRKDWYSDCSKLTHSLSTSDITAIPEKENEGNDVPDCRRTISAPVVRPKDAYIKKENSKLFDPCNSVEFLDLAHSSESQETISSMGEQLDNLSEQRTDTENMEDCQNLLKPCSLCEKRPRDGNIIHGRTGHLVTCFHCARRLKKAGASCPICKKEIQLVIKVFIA
# Target sequence (Q00987 whole entry, looked up): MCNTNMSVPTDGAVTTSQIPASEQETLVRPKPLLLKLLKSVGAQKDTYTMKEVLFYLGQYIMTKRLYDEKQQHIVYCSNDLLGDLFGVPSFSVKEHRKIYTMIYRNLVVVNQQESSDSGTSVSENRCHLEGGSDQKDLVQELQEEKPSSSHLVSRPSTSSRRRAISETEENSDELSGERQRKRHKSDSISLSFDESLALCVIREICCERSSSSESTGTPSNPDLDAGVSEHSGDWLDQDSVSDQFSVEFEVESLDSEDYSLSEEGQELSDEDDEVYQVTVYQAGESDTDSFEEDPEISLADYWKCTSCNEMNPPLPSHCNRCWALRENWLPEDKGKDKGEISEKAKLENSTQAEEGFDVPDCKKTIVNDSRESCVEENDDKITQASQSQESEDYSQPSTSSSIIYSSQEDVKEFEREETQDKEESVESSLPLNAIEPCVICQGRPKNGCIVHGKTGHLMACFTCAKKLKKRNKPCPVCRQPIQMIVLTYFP
# Peg3 promoter – inhibitors of Peg3 promoter; hit rate 1.7% among 360,000; HeLa PEG-Prom luciferase reporter, luminescence, overnight; inhibition, % at 20 µM;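 active = inhibition of at least 50% at 20 µM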
# CF NFkB inh – cystic fibrosis NF-kB activation inhibition | hit rate 0.86% among 360,000 | KKLEB NF-kB-GFP reporter, PAF-induced, GFP fluorescence overnight | inhibition, % at 5 µM;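 active = at least 50% inhibition at 5 µM, scaled per plate between neutral and stimulator controls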;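 also: PAF is a Pseudomonas aeruginosa culture filtrate used as stimulus; plate controls were PAF-stimulated DMSO wells for no effect and unstimulated DMSO wells for full effect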
# ABHD5 PLIN5 PPI – ABHD5-PLIN5 protein interaction inhibition; Q00G26+Q8WTS1; Split G. princeps luciferase complementation, luminescence, 4 h; inhibition, % at 4 µM; hit rate 0.78% among 360,000;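 active = inhibition above the mean inhibition across every tested compound plus 3 SD, cut at about 22% in these data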;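 also: 0% = DMSO only wells and the 100% control is not disclosed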
# Mdm2 MdmX conf – human Mdm2/MdmX binding inhibition, confirmed; inhibition, % at 8 µM; shares compounds with Mdm2-MdmX inh; AID 489028; hit rate 55% among 10,000; luminescent assay; in the data active = inhibition above about 40%
# FLuc counter – counter-screen for Mdm2/MdmX inhibitors: full-length luciferase; hit rate 77% among 6,200; inhibition, % at 8 µM; shares compounds with Mdm2-MdmX inh; SaOS-2 full-length luciferase counterscreen, luminescence;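 active = mean inhibition at 8 µM reaching about 37%, which flags the compound as non-specific, limit read from the data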;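 also: p53-null SaOS-2 cells with luciferase driven by a doxycycline-inducible promoter; compound on cells about two nights before reading with doxycycline added after day one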
# An asterisk follows results filed as active; . = not tested or not shown; + = active, no number.
SMILES,HIF-2a block,KKLEB cytotox,Mdm2-MdmX inh,Peg3 promoter,CF NFkB inh,ABHD5 PLIN5 PPI,Mdm2 MdmX conf,FLuc counter
CC(C)C1C(C#N)=C(N)Oc2n[nH]c(-c3cccs3)c21 (configuration not stated),6,-8,-5,18,5,0,.,.
O=C1C=C(c2ccc3ccccc3c2)C[C@@H](c2ccc(F)cc2)C1,-98,7,52*,-72,8,-11,-6,.
CCCCn1nnc(NC(=O)c2sc3cc(Cl)ccc3c2Cl)n1,-29,1,16,-30,-12,-3,.,.
CCCCn1c(N)c(N(CCOC)C(=O)CCCn2c(=O)oc3ccccc32)c(=O)[nH]c1=O,8,16,.,10,-12,-3,.,.
COc1ccc(/C=C2\SC(=S)N(CCCCCC(=O)Nc3cc(C)on3)C2=O)cc1OC,14,-12,66*,37,26,-3,13,.
Cc1cccc(N2CCN(C(=O)Cc3cn(C)c4ccccc34)CC2)c1C,12,-14,53*,24,15,-2,43*,55*
NS(=O)(=O)c1ccc(CNC(=O)c2cc(-c3cccs3)nc3ccccc23)cc1,1,2,34,31,-25,8,.,.
O=C(Nc1ccccc1N1CCOCC1)c1cccc(NS(=O)(=O)c2ccc(F)c(F)c2)c1,7,0,0,7,13,4,.,.
Cc1ccc(S(=O)(=O)c2c(N)n(CCCN(C)C)c3nc4ccccc4nc23)cc1,20,-8,54*,31,21,5,11,.
CC(Nc1nc(N2CCCCC2)nc2ccccc12)c1ccccc1 (configuration not stated),25,-39,54*,68*,29,-2,47*,73*
Cc1ccc(C(=O)CN2/C(=C(\O)c3ccccc3)C(=O)c3ccccc3S2(=O)=O)c(C)c1,19,7,7,13,0,1,.,.
COc1ccc(C(=O)NCCCN2CCOCC2)cc1OC,3,-9,10,6,-1,-2,.,.
O=C1c2cccc3c([N+](=O)[O-])ccc(c23)C(=O)N1c1nccs1,40,12,92*,94*,-45,11,90*,27
CC(=O)c1c(C)[nH]c(C(=O)OCC(=O)Nc2ccc(C)cc2[N+](=O)[O-])c1C,29,-7,51*,-4,39,4,37,58*
COc1ccc(NC(=O)c2noc3c2CCC3)cc1,-61,2,-47,-122,4,1,.,.
COc1c2c(cc3oc(=O)c4c5ccc(O)cc5oc4c13)OC(C)(C)CC2,-249,-20,81*,-263,1,-5,63*,+
O=C(O)/C=C1\NC(=O)c2ccccc21,14,7,1,9,-1,-2,.,.
C=C1[C@@H](CCO)N(S(=O)(=O)C(C)(C)C)C[C@@H]1C,2,0,.,4,29,-6,.,.
COC(=O)c1[nH]c2cc(OC)c(OC)cc2c1/C=N/Nc1ccccc1,-62,-12,79*,8,-16,4,25,85*
CCOC(=O)N1CCN(S(=O)(=O)c2ccc(C(=O)NNc3nc4c(C)cccc4s3)cc2)CC1,23,11,53*,50,-26,-4,41*,47*
NCCOc1ccc(C2CCCCC2)cc1,-79,0,-6,-70,-4,8,.,.
Cc1ccc(SC(c2ccccc2)C(Cn2cncn2)C(=O)c2ccccc2)cc1 (configuration not stated),3,-4,60*,18,6,-2,23,.
Cc1ccc(C)c(N2CCN(S(=O)(=O)c3c(C)noc3/C=C/N(C)C)CC2)c1,15,9,56*,3,14,-4,28,.
COc1ccc(C(=O)NC2CCCc3c2cnn3-c2cccc(C)c2C)o1 (configuration not stated),-27,-2,74*,-6,-35,3,48*,46*
O=[N+]([O-])c1cc2c(cc1/C=N/Nc1nc(Nc3ccccc3)nc(N3CCCCC3)n1)OCO2,-82,-34,64*,-29,17,-3,42*,37*
SMILES,HIF-2a block,KKLEB cytotox,Mdm2-MdmX inh,Peg3 promoter,CF NFkB inh,ABHD5 PLIN5 PPI,Mdm2 MdmX conf,FLuc counter
c1ccc2c(c1)CCN(c1nc3cc4c(cc3s1)OCCO4)C2,47*,-52*,81*,40,-5,6,77*,93*
CCC(C(=O)OCC(=O)NC1CCS(=O)(=O)C1)c1ccccc1 (configuration not stated),13,-1,-2,10,-18,-5,.,.
Cc1ccccc1N1C(=O)C2CCCN2C1=S (configuration not stated),17,6,-4,-4,24,-5,.,.
COc1ccc2sc(-c3ccc(N(C)C)cc3)c(C#Cc3cncn3C)c2c1,-36,-17,74*,23,25,13,28,.
CCOc1cccc(CNCCO)c1OCc1ccc(Cl)cc1Cl,23,-5,44,19,5,10,.,.
COC(=O)C(C)(C)c1cccnc1C#N,-4,-1,.,7,-13,8,.,.
O=C(COC(=O)c1ccccc1)NC1CCCCCC1,-12,10,-13,-80,-30,6,.,.
COc1cc(Cl)c(C)cc1NC(C)C(=O)Nc1cc(C(F)(F)F)ccc1N1CCOCC1 (configuration not stated),19,2,34,24,16,-6,.,.
COc1ccc(OC)c2sc(N3CCc4ccccc4C3)nc12,-115,-4,-46,-83,7,0,.,.
O=C1N[C@@H](Cc2c[nH]c3ccccc23)COC(=O)[C@@H](Cc2ccc(F)cc2)CC/C=C/C[C@@H]1CC(=O)N(CCO)Cc1ccccc1,-23,22,59*,19,7,-1,32,.
Cc1ccn(CC(=O)N2CCCC(N3CCN(Cc4ccc5c(c4)OCO5)CC3)C2)n1 (configuration not stated),6,-1,23,27,0,-2,.,.
CC(C)C(=O)NC(c1ccccc1)c1cc([N+](=O)[O-])c2cccnc2c1O (configuration not stated),17,-13,81*,45,11,3,72*,42*
CC1=C(C(=O)NC2CCCc3c2cnn3-c2cccc(C)c2C)OCCO1 (configuration not stated),10,11,9,13,-18,4,.,.
